# PubChem BioAssay (NCI)
# This is part of a sample that, as a whole, favours compounds with a hit. Of some 79,000 tested, about 15% had one in any assay. Values without a mark were called inactive. Activity calls are given as the source filed them. Rule as the data show it: active = growth inhibition above about 70%; inactive = the rest.
# Columns and labels:
# [1] = NCI Yeast Anticancer Drug Screen. Data for the rad50 strain (AID 155);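 also: 0% = growth of vehicle-only cultures of the same strain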; conditions: S. cerevisiae rad50 strain growth inhibition; at 50.0 µM; active compounds read high
# Summary of the method: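 Vehicle-treated cultures provide the reference for the growth inhibition reported for compound-exposed, repair-deficient yeast.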
# [2] = NCI Yeast Anticancer Drug Screen. Data for the mec2-1 strain (AID 157); conditions: S. cerevisiae mec2-1 strain, at 50.0 µM, active compounds read high
# Summary of the method: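 Using mec2-1 yeast: add compound, measure growth, express inhibition versus vehicle-treated cultures.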
# [3] = NCI Yeast Anticancer Drug Screen. Data for the sgs1 mgt1 strain (AID 161);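 also: 0% = growth of cultures given vehicle only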; conditions: S. cerevisiae sgs1 mgt1 strain, at 50.0 µM, active compounds read high
# Summary of the method: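 Compounds are added to genetically altered yeast, and growth is compared with cultures given vehicle alone to give percent inhibition.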
# [4] = NCI Yeast Anticancer Drug Screen. Data for the cln2 rad14 strain (AID 165);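 also: 0% = growth equal to vehicle treated cultures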; conditions: S. cerevisiae cln2 rad14 strain, at 50.0 µM, active compounds read high
# Summary of the method: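 Yeast strain cln2 rad14, bearing defects in cell cycle control and DNA repair, serves as the test system; values reflect growth inhibition compared with vehicle.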
# [5] = NCI Yeast Anticancer Drug Screen. Data for the bub3 strain (AID 167); conditions: S. cerevisiae bub3 mutant strain, at 50.0 µM, active compounds read high
# Summary of the method: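 Mutant yeast screening strain plus compound; vehicle-treated cultures serve as the 0% inhibition reference.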
# [6] = NCI Yeast Anticancer Drug Screen. Data for the mlh1 rad18 strain (AID 175); conditions: S. cerevisiae mlh1 rad18 strain growth inhibition; at 50.0 µM; active compounds read high
# Summary of the method: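 Steps: expose repair-defective yeast to compound; measure growth; express inhibition against vehicle-treated controls.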
Structure (SMILES),growth inhibition [1],growth inhibition [2],growth inhibition [3],growth inhibition [4],growth inhibition [5],growth inhibition [6]
[Cl][Pt+2][Cl].[NH-]CC(C[NH-])(Cc1ccccc1)Cc1ccccc1,-0.55%,-13.9%,-2.2%,15.1%,-18.2%,-38.6%
Cc1cc(=O)n2[nH]nnc2n1,10.5%,17.6%,26.4%,13.2%,12.5%,14.2%
C#CCN(Cc1ccc2nc(-c3ccccc3)c(N)nc2c1)c1cc(OC)c(OC)c(OC)c1,-0.75%,5.25%,31.8%,16.1%,14.7%,30.1%
CCCCCCCCCCCC1=C(O)C(=O)C(Br)=C(O)C1=O,39.6%,14.3%,44.9%,19.1%,-9.65%,49.9%
N#Cc1ccc(/C=C\c2ccc(C#N)cc2)cc1,-8.2%,5.05%,4.45%,6.05%,1.2%,-11.1%
CCSc1n[nH]c(=O)nc1SC,4.3%,-3.25%,-3.9%,-67%,-19.5%,-0.35%
C[N+](C)(Cc1ccccc1)c1ccccc1,-3.7%,-6%,-0.15%,-34.9%,4.1%,-11.2%
CCCCCCc1c(N)nc(N)[nH]c1=O,4.3%,9.35%,-11.2%,-36.8%,-12.9%,-14.2%
CC(=O)NNc1nc(C)c(C(/C=C/c2ccccc2O)=N/NC(=O)c2ccncc2)s1,6.9%,5.5%,16.1%,26.6%,17.5%,22.2%
C=C(C)[C@H]1C[C@@H](O)[C@H]2O[C@@]2(C)C1,-8.05%,-8.35%,-25.9%,-13.8%,0.8%,-2.85%
O=C(c1ccccc1)c1ccccc1NCC(O)COc1cccc2ccccc12 (stereo not drawn),-7.5%,-19.9%,-21.9%,-13.8%,5.55%,-4.2%
O=C(O)C=C(CBr)CBr,11.5%,-3%,-1.25%,-24.1%,14.1%,9.05%
CC(C)(N)CNCC(C)(C)N,6.9%,-3.65%,-0.2%,-5.8%,-0.45%,-2.1%
Cc1nc2cccc([N+](=O)[O-])c2s1,15.2%,1.7%,28.4%,11.7%,17.4%,20.4%
CC(=O)OC1CCC2(C)C3CCC4(C)C(C(C)CCCC(C)C)CCC4C3CC(=O)C23CC13 (stereo not drawn),32%,-3.85%,13.2%,6.9%,-6.3%,17.9%
CC1(C)C(=O)C(C)(C)C1=NN,7.5%,11.8%,-4.45%,3%,-4.9%,23.9%
N#CC(C#N)=CNC(=S)Nc1ccc(Cl)c(Cl)c1,44.1%,39.7%,47.6%,37.7%,36%,62.5%
C=C1CN(CCc2ccccc2)C(=S)S1,55.6%,19.1%,22.4%,3.65%,1.35%,11.4%
CCOC(=O)C(Nc1cc([N+](=O)[O-])ccc1C(=O)OC)(OC)C(=O)OCC,13.2%,15.4%,34.1%,0.95%,1.15%,27.4%

Structure (SMILES),growth inhibition [1],growth inhibition [2],growth inhibition [3],growth inhibition [4],growth inhibition [5],growth inhibition [6]
Nc1nc(=O)n(C2CCC(CO)O2)cc1F (stereo not drawn),34.7%,18.1%,16.2%,-2.65%,10.5%,5.05%
Cc1cccc(N(CCOS(C)(=O)=O)CCOS(C)(=O)=O)c1,-8.6%,-2.2%,14%,-47.4%,-5.2%,-10.9%
O=C1c2ccccc2C2NCCCN12 (stereo not drawn),-2.55%,-12.3%,-0.4%,-5.65%,-3.55%,0.9%
Brc1cn2[n+](c1)[B-]n1cc(Br)c[n+]1[B-]2,0.85%,-4.6%,-3.6%,-7.65%,6.65%,12%
Ic1ccccc1/C=C/c1ccccn1,14.6%,11.3%,28.7%,-54.6%,31.8%,-0.2%
CCCCCC(CN(C)C)C(O)CCc1ccc(Cl)c(Cl)c1 (stereo not drawn),98.5% (active),79.2% (active),98% (active),98.5% (active),80.5% (active),98.6% (active)
C=C1CC(OC(=O)c2ccc([N+](=O)[O-])cc2)C1,1.5%,-16.6%,-16.5%,-8.65%,3.7%,-8.5%
CCCCCCCCCCCCCCCCCC(=O)OCC([N+](=O)[O-])([N+](=O)[O-])[N+](=O)[O-],-9.3%,-1.3%,-5.3%,-19%,-26.1%,1.9%
Cc1cccc(Cl)c1NC(=O)C(Cl)Cl,6.35%,9.75%,8%,4.55%,17.3%,14.9%
CC1=Nc2nc(=N)nc3cccc(n23)N1,-3.55%,-6.55%,-7%,-6%,-7.7%,5.95%
c1ccc2c(CN3CCCCC3)cccc2c1,-6.1%,-19.1%,-4.05%,5.5%,-15.2%,-13.9%
CC1(C)CCCCC1/C=C/C(CC(O)(C(F)(F)F)C(F)(F)F)=N\Nc1ccc([N+](=O)[O-])cc1[N+](=O)[O-] (stereo not drawn),15.1%,9.1%,4.65%,18.1%,16.1%,26.6%
O=C(O)c1cccc([N+](=O)[O-])c1Nc1cccc(C(F)(F)F)c1,21.4%,32.5%,32.5%,29.3%,27.1%,0.25%
CC(=O)C1(c2ccccc2)C(C)(C)C(C)(C)C(=O)C(C)(C)C1(C)C,19.4%,7.55%,15.4%,16.9%,12.9%,21.6%
CCCCCCCCCCCCCCCCCC(=O)N1C(=O)c2ccccc2C1=O,22.6%,2.35%,6.75%,-8.85%,-2.65%,29.9%
O=S(=O)(O)c1ccccc1P(c1ccccc1)c1ccccc1,17.1%,17.7%,8.15%,36.1%,17.6%,14.6%
NNC(=O)C(=O)N/N=C1\CCCC1C(=O)CCC(=O)Nc1cccc(Cl)c1 (stereo not drawn),-35.5%,-33.4%,-32.3%,-1.65%,-24.1%,-30.9%
Cc1cccc(C(C)(C)C)c1NC(=O)CC1C(=O)Nc2ccccc2S1(=O)=O (stereo not drawn),4.85%,1.8%,-4.4%,8.95%,9.5%,23.9%
CCCCCCNC(CC(N)=O)C(=O)O (stereo not drawn),-13.2%,3.85%,11.3%,2.45%,-12.8%,-26.2%
